Assay outcomes as filed in PubChem.
Pf Dd2 growth: blocks in vitro growth of P. falciparum Dd2. Potency, µM (highest dose often 28.9 µM), usual class: inhibitors. 120,000 tested, 4.3% active. AID 1347417. P. falciparum Dd2 growth, SYBR Green, 72 h; active means well fitted inhibition curve with a large enough effect; further: nearly all actives have a fitted effect of over 65% in size
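Infected erythrocytes (Dd2, 0.3% parasitemia, 2.5% hematocrit final) are added to compound in RPMI-1640/Albumax II medium, grown 72 h at 37C in low oxygen, then lysed with saponin/Triton-X containing SYBR Green and read by fluorescence.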
Hits are given with their value. The full list was thinned out, with hits kept by preference.

Results for Cc1cccc(C(=O)N2CCC(C3CCN(S(C)(=O)=O)CC3)C2)c1 (configuration not stated) ?
Pf Dd2 growth: inactive

What do the screens show for `COc1cccc(C(=O)N2CCn3c(nnc3C3CC3)C2)c1`?
Pf Dd2 growth: inactive

How did COCCc1noc(-c2ccccc2OC2CN(S(=O)(=O)C(C)C)C2)n1 do in these assays?
Pf Dd2 growth: 8.9µM

How did CCN(CC)CCNC(=O)c1ccc2c(=O)n3nc(Nc4cccc(Cl)c4C)sc3nc2c1 do in these assays?
Pf Dd2 growth: 5.6µM

Results for O=C1CCN(C(=O)CCCc2c[nH]c3ccccc23)CCCOCCN1 ?
Pf Dd2 growth: inactive

What do the screens show for `COc1ccccc1CN1CCC2(CC1)OC(=O)N(Cc1ccc(NC(C)=O)cc1)C2(C)c1ccccc1` (configuration not stated)?
Pf Dd2 growth: 13µM

Results for COC(=O)c1sc2c(c1C)c(=O)n(-c1ccccc1)c(=O)n2CC(=O)Nc1cccc(C)c1 ?
Pf Dd2 growth: 11µM

What do the screens show for `CCOC(=O)C1(Cc2ccccc2F)CCCN(C(=O)C(=O)c2ccco2)C1` (configuration not stated)?
Pf Dd2 growth: inactive

How did Cc1ccc(CCNC(=O)c2ccc3c(c2)N(Cc2ccccc2)C(=O)c2ccccc2S3=O)cc1 (configuration not stated) do in these assays?
Pf Dd2 growth: inactive

How did CN1C[C@H](NC(=O)C2CCOCC2)CCC[C@@H](C(=O)NC2CC2)CC1=O do in these assays?
Pf Dd2 growth: inactive

What do the screens show for `COc1ccc(C2C=C(c3ccccc3)Nc3nc(NC(C)=O)nn32)cc1` (configuration not stated)?
Pf Dd2 growth: inactive

What do the screens show for `CC(C)NC(=O)N(C1CC1)C1CCOC2(CCN(C(=O)c3ccc4nc[nH]c4c3)CC2)C1` (configuration not stated)?
Pf Dd2 growth: inactive

Results for CC(C)Oc1ccc(CNC(=O)CC2CCOCC2)cc1 ?
Pf Dd2 growth: inactive

How did COCC1CN(C(=O)c2ccc(OC)cc2OC)CC12CCOCC2 (configuration not stated) do in these assays?
Pf Dd2 growth: inactive

Results for COCCn1ncc(N2CCCC(CC(=O)N(C)Cc3cccnc3)C2)cc1=O (configuration not stated) ?
Pf Dd2 growth: inactive

Results for Cc1cccc(NC(=O)C2CCN(C(=O)c3nnn4cc(C)[nH]c(=O)c34)CC2)c1 ?
Pf Dd2 growth: inactive

Results for O=C1[C@@H]2C[C@@H](CN2Cc2ncc[nH]2)Oc2ccccc2N1Cc1ccc(OC(F)(F)F)cc1 ?
Pf Dd2 growth: inactive

Results for CNC(=O)c1cc(-c2ccc(OC)nc2)cc2c1OCCN2Cc1cccnc1 ?
Pf Dd2 growth: inactive

How did CC1=C[C@@H](CNC(=O)CN(C)C)[C@H](C(C)C)C[C@H]1Cc1nc2ccc(Cl)cc2[nH]1 do in these assays?
Pf Dd2 growth: 6.31µM

How did O=C(C1CC1)N1CCCC(c2nn(-c3ccccc3)c(=O)[nH]2)C1 (configuration not stated) do in these assays?
Pf Dd2 growth: inactive

Results for O=C(C1CC1)N(C1CCOCC1)C1CCN(S(=O)(=O)c2cc(F)cc(F)c2)CC1 ?
Pf Dd2 growth: inactive

What do the screens show for `O=C(NCc1nnc2cc(-c3nc(C4CC4)no3)ccn12)C1CC1`?
Pf Dd2 growth: inactive

How did Cc1cc(C)c(Cn2c3ccccc3c3cnn(CC(=O)NCc4ccccn4)c(=O)c32)c(C)c1 do in these assays?
Pf Dd2 growth: 10µM

How did CCN1c2cc(C(=O)NCc3ccc(Cl)cc3)ccc2C(=O)N2CCCCC21 (configuration not stated) do in these assays?
Pf Dd2 growth: 8.9µM

What do the screens show for `O=C(CSC1=Nc2ccccc2C2=NC(CCC(=O)NC3CCCCC3)C(=O)N12)Nc1cccc(C(F)(F)F)c1` (configuration not stated)?
Pf Dd2 growth: 10µM

Results for CC(C)(N)C(=O)N1CCC(n2nccc2NC(=O)c2cccc(F)c2)CC1 ?
Pf Dd2 growth: inactive

What do the screens show for `COCCn1c(C)cnc1CCNC(=O)c1ccc(OC)nc1`?
Pf Dd2 growth: inactive

What do the screens show for `Cc1nnc([C@@H]2CC(F)(F)CN2S(=O)(=O)c2cccc(F)c2)o1`?
Pf Dd2 growth: inactive

How did COc1ccc(-c2cc3c(nc2OC)nc(CC2CC2)n3C)cc1 do in these assays?
Pf Dd2 growth: inactive

How did Cc1c(CC(=O)NCC2CC2)c2c(n1Cc1ccccc1F)CCCC2=O do in these assays?
Pf Dd2 growth: inactive

Results for Fc1ccc2nc(CO[C@H]3CN(CC4CC4)C[C@H]3F)[nH]c2c1 ?
Pf Dd2 growth: 11.2µM

What do the screens show for `CCOC(=O)c1ccc(NC(=O)CSc2nnc3c4ccccc4n(CC)c3n2)cc1`?
Pf Dd2 growth: inactive

How did COc1cc2c(cc1OC)C(CNC(=O)c1ccccc1)N(C(=O)Nc1cccc(F)c1)CC2 (configuration not stated) do in these assays?
Pf Dd2 growth: inactive

Results for COc1ccc(CC(=O)NC2CCCc3c2[nH]c2ccc(F)cc32)cc1OC (configuration not stated) ?
Pf Dd2 growth: inactive

What do the screens show for `COC[C@@H]1CN(Cc2ccc(Br)o2)C[C@H]1C(=O)NC1CC1`?
Pf Dd2 growth: inactive

What do the screens show for `COc1ccc(CCNC(=O)Cn2ccn3nc(-c4ccc(F)cc4)c(CO)c3c2=O)cc1OC`?
Pf Dd2 growth: inactive

How did COc1cccc(-c2ncc3c(n2)OCCN(Cc2ccc(F)cc2F)C3=O)c1F do in these assays?
Pf Dd2 growth: 10µM

Results for COCc1nncn1C1CCN(S(=O)(=O)c2ccc(OC)c(Cl)c2)CC1 ?
Pf Dd2 growth: inactive

Results for CCOc1ccccc1CNCc1c(C(=O)O)n(Cc2ccccc2)c2cc(OC)ccc12 ?
Pf Dd2 growth: inactive

How did COc1ccc(CC(=O)N2CCCCC23Cc2ccccc2NC3=O)cc1 (configuration not stated) do in these assays?
Pf Dd2 growth: inactive

How did O=C(Nc1ccc(C2(C(=O)NCc3ccc(F)cc3Cl)CCC2)cc1)C1CC1 do in these assays?
Pf Dd2 growth: inactive

Results for CCOC(=O)CN1CCN(C(=O)CCc2cc3ccc(C)cc3[nH]c2=O)CC1 ?
Pf Dd2 growth: inactive

What do the screens show for `COc1ccc(N2CC(C(=O)NCCOc3ccccc3)NC2=O)cc1` (configuration not stated)?
Pf Dd2 growth: inactive

What do the screens show for `Cc1ccc(Cl)cc1NC(=O)N1CCCC(Cn2cnc3cccnc32)C1` (configuration not stated)?
Pf Dd2 growth: inactive

Results for COCC(=O)N1CC(F)(F)C[C@H]1c1nc(-c2cccnc2)no1 ?
Pf Dd2 growth: inactive

How did COc1ccc(Cn2c(C3CCN(C(=O)c4ccccc4Cl)CC3)n[nH]c2=O)cc1 do in these assays?
Pf Dd2 growth: inactive

Results for COc1ccc(CC(=O)Nc2sc3c(c2C(=O)Nc2c(C)cccc2C)CCCCC3)cc1 ?
Pf Dd2 growth: inactive

What do the screens show for `CC(=O)N1CCN(c2ccc(Cl)nn2)C(=O)C1`?
Pf Dd2 growth: inactive

How did COc1cccc(-c2ncc3c(n2)OCCN(Cc2ccccc2)C3=O)c1 do in these assays?
Pf Dd2 growth: inactive

What do the screens show for `CC(=O)C1=C(c2cccc([N+](=O)[O-])c2)N(C(C)=O)n2c(nnc2-c2ccc(C)cc2)S1`?
Pf Dd2 growth: inactive

What do the screens show for `COCCN1C(=O)[C@@H]2C[C@@H](CN2Cc2ccccn2)Oc2ccccc21`?
Pf Dd2 growth: 10µM

What do the screens show for `COc1cccc(-c2noc(CC3CCN(C(=O)c4cc(OC)c(OC)c(OC)c4)CC3)n2)c1`?
Pf Dd2 growth: inactive

What do the screens show for `COc1ccc(Cl)cc1C(=O)N1CCC2(CC1)NC(=O)N(c1cccc(F)c1)N2`?
Pf Dd2 growth: 10µM

How did Cc1ccc(-c2nc3ccc(Br)cn3c2Nc2ccc3c(c2)OCO3)o1 do in these assays?
Pf Dd2 growth: inactive
